Measurements: PubChem BioAssay
Calls of active or inactive are those of the source.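 The calls were made as follows, unless noted: active = fluorescence slope after compound addition differing from the mean of all screened samples at 99.7% confidence, in either direction; inactive = the rest.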

Tests used:
[1] = inhibitors of TNFa-induced NFkB p65 translocation, primary screen, imaging, HUVEC, MLSMR starter and 10KST1 sets (AID 438;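 active = inhibition above 20% together with a positive visual image hit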;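 also: compound added about 3h40 before a 20 min TNFalpha stimulation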;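 as to inhibition: signal is the nuclear over cytoplasmic p65 intensity ratio per well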); conditions: HUVEC TNFa-induced p65 nuclear translocation; cell count: measured here: nuclei count (cytotoxicity indicator), at 2.08 µM; inhibition: at 2 µM, stronger effect = higher value, 0% TNFa-plus-vehicle, 100% no-TNFa wells
[2] = inhibitors of mutant huntingtin aggregation, primary screen, imaging, exon1htt(103Q)mCFP cells, high-content imaging (AID 483;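 active = visual image review flags a hit and inhibition of aggregation exceeds 20%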;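 also: compound exposure lasted 3 days before fixation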;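 as to nuclei count: percent of the per-plate median nuclei count of sample wells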); conditions: exon1htt(103Q)mCFP cell line, aggregate imaging, at 2 µM; inhibition of aggregation: stronger effect = higher value; nuclei count: measured here: cell count, toxicity
[3] = inhibitors of E-selectin induction by TNFa, primary screen, imaging, HUVEC, immunofluorescence, MLSMR starter and 10KST1 sets (AID 487;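 active = visually confirmed hit in the image check and inhibition above 20%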;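 as to inhibition: signal is fraction of cell area covered by stained E-selectin grains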;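 as to nuclei count: 100% = median nuclei count of all wells on the same plate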); conditions: HUVEC TNFalpha-induced E-selectin immunofluorescence imaging, at 2 µM; inhibition: stronger effect = higher value; nuclei count: measured here: cell number, toxicity
[4] = target: Voltage-gated potassium channel subunit beta-2 (Rattus norvegicus) (UniProt P62483); experiment: KvBeta enzyme negative modulators, primary screen, biochemical, NADPH fluorescence (AID 622;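 active = fluorescence slope higher than the sample average by over 3 SD, cut at about -0.22 in these data, passing the limit was not always enough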;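 also: slope of raw intensity against log time taken from 70 to 1610 s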); conditions: recombinant KvBeta, 4-cyanobenzaldehyde reduction, at 10 µM, stronger effect = higher value
Sequence of Voltage-gated potassium channel subunit beta-2 (Rattus norvegicus) (P62483 whole entry, looked up): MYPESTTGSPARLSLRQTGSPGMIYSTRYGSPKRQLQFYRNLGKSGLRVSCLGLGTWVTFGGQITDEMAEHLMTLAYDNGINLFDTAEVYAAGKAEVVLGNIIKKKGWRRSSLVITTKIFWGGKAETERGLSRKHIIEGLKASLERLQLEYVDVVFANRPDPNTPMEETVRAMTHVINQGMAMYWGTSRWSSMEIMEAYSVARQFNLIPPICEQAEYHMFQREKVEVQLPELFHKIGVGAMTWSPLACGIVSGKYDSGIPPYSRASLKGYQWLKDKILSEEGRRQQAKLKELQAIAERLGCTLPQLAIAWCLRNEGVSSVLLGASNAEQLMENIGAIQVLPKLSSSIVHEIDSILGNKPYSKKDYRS

[5] = target: Voltage-gated potassium channel subunit beta-2 (Rattus norvegicus) (UniProt P62483); experiment: KvBeta positive modulators, primary screen, biochemical, NADPH fluorescence (AID 623;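 active = NADPH fluorescence slope more negative than the mean of all samples by about 3 SD, 99.7% confidence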;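 also: fluorescence intensity change per second fitted from 20 to 320 s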); conditions: Recombinant KvBeta, NADPH fluorescence decrease slope, 10 min; at 10 µM; stronger effect = lower value
[6] = target: Alpha-2C adrenergic receptor (Homo sapiens) (UniProt P18825); experiment: modulators of alpha2C/GIRK thallium flux, primary screen, cell-based, HEK293 alpha2C/GIRK1/2 (AID 624); conditions: thallium flux BTC fluorescence, at 10 µM, actives lie on both sides;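 also: slope of fluorescence ratio to pre-addition baseline per second over 15 to 24 s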
Sequence of Alpha-2C adrenergic receptor (Homo sapiens) (P18825 whole entry, looked up): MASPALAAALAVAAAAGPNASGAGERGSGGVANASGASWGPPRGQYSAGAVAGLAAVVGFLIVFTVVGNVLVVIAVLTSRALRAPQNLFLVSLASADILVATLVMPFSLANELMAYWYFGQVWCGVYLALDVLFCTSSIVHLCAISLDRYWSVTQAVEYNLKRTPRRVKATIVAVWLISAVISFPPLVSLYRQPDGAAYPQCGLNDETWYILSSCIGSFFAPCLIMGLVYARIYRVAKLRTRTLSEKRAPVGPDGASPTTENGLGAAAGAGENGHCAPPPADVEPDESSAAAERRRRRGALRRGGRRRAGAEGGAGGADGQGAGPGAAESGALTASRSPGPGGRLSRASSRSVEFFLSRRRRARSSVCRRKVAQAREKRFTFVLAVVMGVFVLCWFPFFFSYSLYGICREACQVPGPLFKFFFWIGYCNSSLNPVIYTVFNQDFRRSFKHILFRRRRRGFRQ

[7] = inhibitors of Sendai virus-induced IRF3 signaling, primary screen, TLR/RLR signaling modifier project, cell-based, Sendai virus stimulus, luciferase, 10K MLSCN set (AID 602276;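 active = inhibition at or above 50% at 10 µM; inactive = inhibition below 50%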;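 also: firefly luciferase from ISG56 promoter only with Renilla not read in this screen; 0% = Sendai virus plus DMSO and 100% = medium plus DMSO without virus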); conditions: HEK293 RL24 IRF3 luciferase reporter, at 10 µM, stronger effect = higher value
[8] = inhibitors of poly I:C-induced TLR3 signaling, primary screen, cell-based, poly I:C stimulus, luciferase, 10K MLSCN set (AID 602277;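 active = inhibition of the reporter signal at or above 50%; inactive = inhibition below 50%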); conditions: HEK293-TLR3 RL24 IRF3 luciferase reporter, at 10 µM, stronger effect = higher value

SMILES	cell count [1]	inhibition [1]	inhibition of aggregation [2]	nuclei count [2] [%]	inhibition [3]	nuclei count [3] [%]	fluorescence slope [4]	NADPH fluorescence slope [5]	slope [6]	inhibition [7]	inhibition [8]
CC(C)(O)C#Cc1ccc(C(=O)N2CCN(C(=O)c3ccco3)CC2)cc1	547	-7.8% (inactive)	-25.3% (inactive)	121	45.3% (inactive)	133	-0.51 (inactive)	-3.3e-05 (inactive)	0.00463 (inactive)	16.5% (inactive)	13.5% (inactive)
Cc1cc(C(=O)N2CCN(c3ncccn3)CC2)cs1	401	-0.7% (inactive)	4.3% (inactive)	99	0.9% (inactive)	110	-0.591 (inactive)	-2.2e-05 (inactive)	0.00264 (inactive)	13.1% (inactive)	-6.87% (inactive)
COc1cccc(-c2csc(N3CCN(CC(=O)Nc4ccc5c(c4)OCO5)CC3)n2)c1	262	3.1% (inactive)	-24.6% (inactive)	88.4	-4.3% (inactive)	91.2	-0.622 (inactive)	-1.3e-05 (inactive)	0.00556 (inactive)	-45.8% (inactive)	-62.6% (inactive)
Cn1c(Cc2ccccc2)nnc1SCC(=O)c1ccc(Br)s1	180	0.4% (inactive)	16.7% (inactive)	94.8	-8.9% (inactive)	98.1	-0.596 (inactive)	-1.4e-05 (inactive)	0.00563 (inactive)	6.15% (inactive)	10.8% (inactive)
C/C(=N\O)C(=O)NCc1ccccn1	290	0.5% (inactive)	4.5% (inactive)	108	-55.3% (inactive)	104	-0.431 (inactive)	1.8e-05 (inactive)	0.00348 (inactive)	-4.43% (inactive)	-25.9% (inactive)
Cc1cc(N2CCN(c3ccccn3)CC2)n2nc(C)nc2n1	435	3.5% (inactive)	-16.4% (inactive)	105	-4.2% (inactive)	111	-0.376 (inactive)	-3.3e-05 (inactive)	0.00609 (inactive)	12.8% (inactive)	-7.58% (inactive)
Cc1nn(-c2ccc(F)cc2)c2sc(C(=O)O)cc12	354	4.7% (inactive)	3.7% (inactive)	86.9	-87.2% (inactive)	117	-0.447 (inactive)	-0.00011 (inactive)	0.00627 (inactive)	13.2% (inactive)	24% (inactive)
COC(=O)c1sc(N)c(C(=O)OC)c1CSc1nc2sc3c(c2c(=O)n1C)CCC3	428	14.1% (inactive)	-20% (inactive)	104	2.9% (inactive)	111	-0.524 (inactive)	-6.8e-06 (inactive)	0.00788 (inactive)	-6.85% (inactive)	15% (inactive)
O=C(O)C1C2C=CC(C3CC23)C1C(=O)NCCc1ccccc1 (stereo not drawn)	494	-7.5% (inactive)	19.2% (inactive)	54	-50% (inactive)	104	-0.467 (inactive)	-3.5e-05 (inactive)	0.00628 (inactive)	-3.61% (inactive)	11.6% (inactive)
O=C(CCSc1nccn1Cc1ccccc1)N1CCOCC1	447	-6.8% (inactive)	-9.1% (inactive)	93.1	-7.8% (inactive)	80.8	-0.524 (inactive)	-5.2e-05 (inactive)	0.00524 (inactive)	1.9% (inactive)	-9.28% (inactive)
CCOc1ccc(C2C(C#N)=C(N)Oc3cc(C)n(CCN(C)C)c(=O)c32)cc1OCC (stereo not drawn)	587	-7.4% (inactive)	1.7% (inactive)	98.3	11.8% (inactive)	93.1	-0.588 (inactive)	-4.4e-05 (inactive)	0.00685 (inactive)	14.3% (inactive)	38.2% (inactive)
Cc1occc1C(=O)N1CCN(Cc2ccccc2)CC1	661	-9% (inactive)	8.8% (inactive)	75.8	-40.1% (inactive)	104	-0.483 (inactive)	-3.8e-05 (inactive)	0.00745 (inactive)	7.4% (inactive)	34.1% (inactive)
COc1ccc(C2CC(c3cccc(C)c3)n3ncnc3N2)cc1 (stereo not drawn)	595	5.1% (inactive)	0% (inactive)	97.8	4% (inactive)	111	-0.569 (inactive)	1.9e-05 (inactive)	0.00625 (inactive)	-16.2% (inactive)	2.59% (inactive)
